Compound activity from PubChem.
Shown are actives, neighbours in structure and some others; about 4.8% of the full set was active somewhere.
NALP1 inh: NALP1 inflammasome inhibitors in reconstituted yeast, colorimetric, S. cerevisiae, triplicate retest; S. cerevisiae NALP1/ASC/caspase-1 growth, X-gal OD620, 72 h; inhibition, % at 10 µM; 280,000 compounds, 0.61% hits; in the data active = inhibition mostly above about 24%, no sharp cut-off; inactive = mostly below about 32%
tim10-1 inh: growth inhibitors of tim10-1 mutant yeast, primary screen, luminescence, uHTS. inhibition, % at 20 µM. S. cerevisiae tim10-1 ts strain growth, BacTiter-Glo, 24 h. AID 463190, 2010. 330,000 compounds, 2.2% hits;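 active = inhibition of at least 40%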;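 note: mutant grown at 25 °C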
SKKanGAS inh: S. pyogenes SKKanGAS growth inhibitors in kanamycin, primary screen, streptokinase expression inhibitor project, SKKanGAS strain, BacTiter-Glo luminescence. AID 1662, 2009. 300,000 compounds, 1.3% hits. 6 h. inhibition, % at 7.5 µM;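 active = mean replicate score, as percent of positive control median, at least 50; inconclusive = mean below 50 but one replicate at or above 50; inactive = mean and every replicate below 50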;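 note: strain carries kanamycin resistance gene driven by streptokinase promoter and grows in 40 µg/ml kanamycin; loss of luminescence reflects streptokinase promoter inhibition or plain growth inhibition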
TIM10 inh: growth inhibitors of isogenic TIM10 control yeast, primary screen, counter-screen for tim10-1 yeast inhibitor project, luminescence, uHTS. 330,000 compounds, 1.4% hits. S. cerevisiae TIM10 strain growth, BacTiter-Glo luminescence, 24 h. inhibition, % at 10 µM;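 active = inhibition of 40% or more at the single tested concentration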;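 note: wild-type TIM10 isogenic control strain grown at permissive 25 °C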
PfHsp90 yeast 2: growth inhibition of PfHsp90-expressing yeast, primary screen, antimalarial PfHsp90 inhibitor project, S. cerevisiae, BacTiter-Glo luminescence, single point, set 2; BacTiter-Glo ATP, 48 h; yeast lacking PDR1 and PDR3 efflux regulators; inhibition, % at 9.4 µM; 310,000 compounds, 0.32% hits;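 active = every replicate shows inhibition above about 80%, whatever the replicate mean, limit read from the data; inconclusive = mean inhibition reaches the set limit but some replicate falls short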
tim23-1 inh: growth inhibitors of tim23-1 mutant yeast, primary screen, luminescence, uHTS; S. cerevisiae tim23-1 growth, BacTiter-Glo luminescence, 24 h; inhibition, % at 20 µM; 330,000 compounds, 1.3% hits; AID 463212, 2010;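 active = growth inhibition of the mutant yeast at or above 50%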;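 note: temperature-sensitive mutant grown at 25 °C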
tim10 confirm: growth inhibitors of wild-type TIM10 yeast, confirmation, counter-screen for tim10-1 synthetic lethality project, single concentration, luminescence, S. cerevisiae; shares compounds with TIM10 inh; S. cerevisiae tim10 strain growth, BacTiter-Glo luminescence, 24 h; inhibition, % at 10 µM; 4,600 compounds, 63% hits; AID 463215, 2010;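 active = inhibition of yeast growth at or above a set limit in either of two replicates at 10 µM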; note: this counterscreen used the strain with wild-type TIM10
Large screens that a line does not name were inactive (follow-up assays come after a bar, where shown).

CCOC(=O)/C(=N/Nc1ccc(C)cc1)S(=O)(=O)c1ccc(Cl)cc1	none
O=C(COC(=O)CN1C(=O)C(=O)c2ccccc21)OCN1C(=O)c2ccccc2C1=O	TIM10 inh 48 | tim10 confirm inactive
COc1cccc(C2NC(=O)c3ccccc3O2)c1OCc1ccccc1F (stereo unspecified)	TIM10 inh 43 | tim10 confirm inactive
CC(C)(C)c1ccc(OCCNCc2ccccc2)cc1	none
COc1ccc(C(=O)/C=C/c2ccc(N(C)C)cc2)c(OC)c1	none
COc1ccccc1C(=O)NCCC(=O)NC1CCCCC1C (stereo unspecified)	none (no result: NALP1 inh, PfHsp90 yeast 2)
CCN1/C(=C/c2ccc3cc(C)ccc3[n+]2CC)Sc2cc(C)c(C)cc21	TIM10 inh 52, PfHsp90 yeast 2 101 (no result: SKKanGAS inh) | tim10 confirm 79
COc1ccc2cc3cc(C(=O)NCCc4ccc(OC)c(OC)c4)oc3nc2c1	TIM10 inh 54.8 | tim10 confirm inactive
O=C(CCC1CCCCC1)Nc1cccnc1	none
COc1ccccc1C(=O)N/N=C(\C)c1ccc(NC(=O)Cc2ccccc2)cc1	none
CO/N=C/c1ccc(Oc2ccc(C)cc2)c([N+](=O)[O-])c1	none
Cc1ccc(S(C)(=O)=NC(=O)NC(=O)c2c(F)cccc2Cl)cc1 (stereo unspecified)	none
O=S(=O)(c1ccc(-c2csc(-c3cccnc3)n2)cc1)N1CCCCC1	TIM10 inh 48.2 (no result: PfHsp90 yeast 2) | tim10 confirm inactive
CCC(=O)Nc1sc2c(c1C#N)CCC2	none
Cc1ccc(NC(=S)NC(=O)C2CCCC2)c(Br)c1	TIM10 inh 41.2 (no result: NALP1 inh, SKKanGAS inh) | tim10 confirm 35.1
Cc1cc(C(=O)CSc2nc(N)cc(N)n2)c(C)n1-c1cccc(F)c1	none
O=C(COC(=O)c1ccc([N+](=O)[O-])s1)Nc1ccc(F)cc1	TIM10 inh 74 (no result: NALP1 inh, SKKanGAS inh) | tim10 confirm 77
COc1ccc2cc3cc(C(=O)NCCCN4CCC(C)CC4)oc3nc2c1	TIM10 inh 77.1 | tim10 confirm 68.2
O=C(/C=C/c1ccccc1)Nc1ccc(S(=O)(=O)N2CCOCC2)cc1	TIM10 inh 46 | tim10 confirm 44
CCOC(=O)c1c(N)sc2c(OCC)c(Br)ccc12	TIM10 inh 41 | tim10 confirm inactive
Cc1ccccc1NC(=O)/C=C/c1cccs1	none
Clc1ccc(-c2n[nH]c3c2CCCC3)cc1	TIM10 inh 41 | tim10 confirm 34
c1ccc(-c2cc3c(ccc4nonc43)nn2)cc1	none
CCC1CCC(NC(=O)Nc2cccc(OC)c2)CC1 (stereo unspecified)	TIM10 inh 45 | tim10 confirm inactive
O=C(NCCc1ccccc1)c1ccc2c(=O)[nH]c3c(C(=O)NCC4CCCO4)sc(=S)n3c2c1 (stereo unspecified)	none
O=C(Nc1ccc2c(c1)CCC2)c1cc2ccccc2o1	TIM10 inh 55.8 | tim10 confirm inactive
CCCOc1ncnc2c1[nH]c1ccccc12	TIM10 inh 48 | tim10 confirm 31
CCN(CC)C(=O)Cn1cc(S(=O)(=O)CC(=O)Nc2cc(C)on2)c2ccccc21	none
C=CCn1c(N/N=C/c2ccc(O)cc2)nc2ccccc2c1=O	TIM10 inh 45 | tim10 confirm 32
COCCCn1c(N)c(-c2nc3ccccc3n2C)c2nc3ccccc3nc21	none
O=C(N/N=C/c1sc2ccccc2c1O)c1ccccc1	SKKanGAS inh 90.1, TIM10 inh 40.3, PfHsp90 yeast 2 100.1 | tim10 confirm inactive
Cc1c(C(=O)NCc2cccnc2)oc2ccc(S(=O)(=O)N3CCCCCC3)cc12	TIM10 inh 42.5 (no result: PfHsp90 yeast 2) | tim10 confirm inactive
Cc1sc(NC(=O)COc2ccccc2)c(C#N)c1-c1ccccc1	none
